High-throughput results (PubChem)
The list is not random: actives were taken first. Their share in the collection is about 1.6%.
PREPL inhibitor: inhibitors of human prolyl oligopeptidase-like enzyme PREPL | Q4J6C6 | recombinant PREPL, fluorescence polarization activity-based probe | inhibition, % at 5.96 µM | 320,000 tested, 0.68% active | AID 2751;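 also: 0% = enzyme with DMSO and 100% = wells lacking enzyme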
MEX-5 binding: C. elegans MEX-5 TCR-2 RNA binding activity; MEX-5/FITC-TCR2 RNA binding, fluorescence polarization; stronger effect = lower value; activity score (negative = inhibition of binding), % at 10 µM; 300,000 tested, 0.38% active; AID 1832;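 active = inhibition past about -25% in most replicates, and total fluorescence under double the plate's negative control median, limit read from the data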;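 also: 0% = DMSO and -100% = 5 µM competing unlabeled TCR2 RNA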
Fam108B inh: blocks mouse Fam108B hydrolase in RBBP9 counter-screen; 300,000 tested, 0.33% active; recombinant Fam108B, FP-Rh probe fluorescence polarization; inhibition, % at 9.51 µM; AID 1947;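 active = inhibition above the screen mean inhibition plus 3 SD, computed separately per campaign, cut at about 18% in these data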;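 also: inhibitors lower polarization as less probe binds the enzyme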
LYPLA1 inh: blocks human lysophospholipase 1, a PME1 counter-screen. 320,000 tested, 0.16% active. O75608. recombinant LYPLA1, FP-Rh probe fluorescence polarization. inhibition, % at 5.9 µM;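 active = inhibition above the mean of all tested compounds plus 3 SD, set per campaign, cut at about 14% in these data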;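 also: inhibitors block serine hydrolase probe labeling of LYPLA1 so polarization falls; 0% = enzyme with DMSO and 100% = wells lacking LYPLA1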
LYPLA2 inh: LYPLA2 (human) inhibition in PME1 counter-screen; 320,000 tested, 0.38% active; inhibition, % at 5.9 µM; O95372; AID 2177; recombinant LYPLA2, FP-Rh probe fluorescence polarization;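 active = inhibition above the screen-wide mean plus 3 SD, limit set per campaign, cut at about 26% in these data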;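 also: 0% = LYPLA2 with DMSO and 100% = wells lacking LYPLA2 enzyme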
Target sequence (O95372 whole entry, looked up): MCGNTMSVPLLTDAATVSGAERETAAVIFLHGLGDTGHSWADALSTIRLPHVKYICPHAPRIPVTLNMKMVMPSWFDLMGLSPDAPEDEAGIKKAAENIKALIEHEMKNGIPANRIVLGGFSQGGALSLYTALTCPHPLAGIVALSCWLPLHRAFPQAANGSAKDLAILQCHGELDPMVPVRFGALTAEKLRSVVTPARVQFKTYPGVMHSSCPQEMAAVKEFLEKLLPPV
PME-1 primary: blocks human protein phosphatase methylesterase 1 | inhibition, % at 5.9 µM | 320,000 tested, 0.53% active | recombinant PME-1, FP-Rh probe fluorescence polarization;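 active = inhibition above the campaign mean of all compounds plus 3 SD, cut at about 26% in these data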;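 also: competitive labeling of PME-1 active site by serine hydrolase directed probe; 0% = PME-1 with DMSO and 100% = wells lacking PME-1 enzyme; inhibitors block probe labeling so polarization falls and inhibition rises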
PREPL confirm: confirmation of human PREPL enzyme inhibitors. inhibition, % at 5.96 µM. shares compounds with PREPL inhibitor. recombinant PREPL, fluorescence polarization activity probe. 2,000 tested, 67% active. AID 2803;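 also: 0% = protein with DMSO and 100% = wells lacking protein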
Numbers without * were called inactive; · = not tested or not shown. Rule as the data show it, unless noted: active = inhibition above about 43%; inactive = the rest.

SMILES	PREPL inhibitor	MEX-5 binding	Fam108B inh	LYPLA1 inh	LYPLA2 inh	PME-1 primary	PREPL confirm
C=CCn1c(O)c(C(C)=NCCc2c[nH]c3ccccc23)c(=O)[nH]c1=O	49.0*	0.1	0.8	-3.0	1.9	-0.4	47.8*
O=C(C[N+]12CCC(CC1)C(CO)C2)c1ccc(Br)cc1 (stereo not drawn)	-6.2	1.3	-0.7	-3.5	-2.8	-2.1	·
C=CCn1c(O)c(C(C)=NCCC(c2ccccc2)c2ccccc2)c(=O)[nH]c1=O	1.9	-1.0	2.0	-0.5	0.9	1.8	·
COc1ccc2[nH]c(C)c(CCNCc3cn(C)c4ccccc34)c2c1	69.9*	·	·	-1.8	-2.6	0.8	54.2*
CCCCn1c(O)c(C(C)=NCCc2c[nH]c3ccccc23)c(=O)[nH]c1=O	44.4*	-3.4	-2.1	0.6	20.6	7.2	36.1
Cc1[nH]c2ccccc2c1CCNCc1cccnc1	-5.5	-4.0	2.2	3.8	6.3	-4.3	·
C[n+]1c(-c2ccccc2)cc(CCCCc2cc(-c3ccccc3)[n+](C)c(-c3ccccc3)c2)cc1-c1ccccc1	45.8*	·	-2.8	-5.0	-1.7	-3.2	46.2*
Cc1c(O)ccc(C(=O)CN2CC(C)OC(C)C2)c1O (stereo not drawn)	2.6	-8.9	-4.3	0.1	-4.2	3.9	·
